# Data from PubChem BioAssay (NCATS).
# A number with no mark means an inactive call. Inconclusive results are not listed. Some of the results follow. A call without a number means that no potency is given here. Active and inactive are the calls of the source. Unless noted, the call rests on the fitted dose curve; in most records, active means well fitted curve in the direction sought with a large enough effect; inconclusive means small, poorly fitted or top-dose-only effect, or another doubt; inactive means no such curve, though single readings can be large; an effect the other way counts as inactive or inconclusive.
# How the values were obtained:
# [1] = qHTS for Inhibitors of Plasmodium falciparum (DD2) proliferation (AID 504314);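 further: parasite DNA measured by SYBR Green fluorescence after red cell lysis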
# How it was run: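 Normalization used 0.29 uM artemisinin as full inhibition and DMSO as baseline. Parasitized erythrocytes were exposed to compounds for 72 h (37C, 5% CO2), then lysed with saponin/Triton buffer containing SYBR Green I.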
# [2] = qHTS for Inhibitors of Plasmodium falciparum (GB4) proliferation (AID 504315); further: nearly all actives have a fitted effect of over 50% in size
# How it was run: (§1)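 Parasite growth measured as SYBR Green DNA fluorescence (ex 485, em 535 nm) after overnight lysis following 72 h culture at 37 °C, 0.3% parasitemia, 2.5% hematocrit. Values normalized against DMSO and 0.29 uM artemisinin controls, with plate-stack correction.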
# [3] = qHTS for Inhibitors of Plasmodium falciparum (7G8) proliferation (AID 504316); further: nearly all actives have a fitted effect of over 65% in size
# How it was run: as §1
# [4] = qHTS for Inhibitors of Plasmodium falciparum (CP250) proliferation (AID 504320)
# How it was run: as §1
# [5] = biological target: Rap guanine nucleotide exchange factor 3 (Homo sapiens) (UniProt O95398); assay: Confirmatory qHTS for antagonist of cAMP-regulated guanine nucleotide exchange factor 3 (EPAC1) (AID 1645880); details: EPAC1 Rap1B-BODIPY-GDP exchange, fluorescence; activity, negative = inhibition: at 115 µM (top of the series); further: nearly all actives have a fitted effect of over 55% in size; further: potency means the concentration at half of the fitted maximal effect
# How it was run: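 Released BODIPY-GDP fluoresces less than Rap1-bound BODIPY-GDP; the signal is followed at 480/540 nm at 5-min intervals over 30 min, after 5 min at room temperature. Reactions contain 100 nM EPAC1, 250 nM RAP1B-BODIPY-GDP and 50 uM GDP; results are normalized to ATA and DMSO.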
# [6] = biological target: Rap guanine nucleotide exchange factor 3 (Homo sapiens) (UniProt O95398); assay: Confirmatory qHTS for agonist of cAMP-regulated guanine nucleotide exchange factor 3 (EPAC1) (AID 1645881); further: nearly all actives have a fitted effect of over 75% in size; further: potency means the concentration at half of the fitted maximal effect;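 on activation: EPAC1 catalysed release of BODIPY-GDP from Rap1B seen as fluorescence loss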
# [7] = biological target: Rap guanine nucleotide exchange factor 4 (Homo sapiens) (UniProt Q8WZA2); assay: Confirmatory qHTS for agonist of cAMP-regulated guanine nucleotide exchange factor 4 (EPAC2) (AID 1645884);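 further: nucleotide exchange releases bodipy-GDP from Rap1 and this lowers its fluorescence; nearly all actives have a fitted effect of over 65% in size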; further: potency means the concentration at half of the fitted maximal effect
# [8] = biological target: Rap guanine nucleotide exchange factor 4 (Homo sapiens) (UniProt Q8WZA2); assay: Confirmatory qHTS for antagonist of cAMP-regulated guanine nucleotide exchange factor 4 (EPAC2) (AID 1645885); further: nearly all actives have a fitted effect of over 25% in size; further: potency means the concentration at half of the fitted maximal effect
# [9] = biological target: Rap guanine nucleotide exchange factor 3 (Homo sapiens) (UniProt O95398); assay: Counterscreen qHTS for antagonist of cAMP-regulated guanine nucleotide exchange factor 3 (EPAC1) (AID 1645888)
# How it was run: (§2)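 Rap1B-BODIPY-GDP 250 nM + GDP 50 uM; cpds 7-pt, final 9.74 nM–152 uM (activator mode) or from 7.32 nM upwards (inhibitor mode); RT; FI 480/540 nm at 5 and 30 min, then ± cAMP, reread.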
# [10] = biological target: Rap guanine nucleotide exchange factor 3 (Homo sapiens) (UniProt O95398); assay: Counterscreen qHTS for agonist of cAMP-regulated guanine nucleotide exchange factor 3 (EPAC1) (AID 1645889); further: nearly all actives have a fitted effect of over 40% in size
# How it was run: as §2
# [11] = biological target: Tumor susceptibility gene 101 protein (Homo sapiens) (UniProt Q99816); assay: qHTS Assay for Iinhibitors of HIV-1 Budding by Blocking the Interaction of PTAP/TSG101: Hit Validation (AID 651600); further: nearly all actives have a fitted effect of over 70% in size
# How it was run: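 Displacement of a FITC-labeled PTAP-motif peptide (50 nM) from the Tsg101 binding domain (10 uM) was monitored by fluorescence polarization after a 20 min room-temperature incubation.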
# [12] = biological target: DNA polymerase iota (Homo sapiens) (UniProt Q9UNA4); assay: qHTS for Inhibitors of Polymerase Iota: Confirmatory Assay for Cherry-picked Compounds (AID 720496); details: Pol iota primer extension, TAMRA/BHQ fluorescence; further: potency means the concentration at half of the fitted maximal effect
# How it was run: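 Using TAMRA dequenching as read-out, activity of 10 nM human Pol iota on 50 nM (final) primer/reporter/template substrate was tracked from 0 to 10 min, following a 15 min room-temperature compound preincubation.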
# [13] = AP1 Signaling Pathway (AID 357; active means well fitted curve in either direction with a large enough effect, not every such curve was filed as active;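 further: ME-180 reporter cells stimulated with EGF at its EC50 level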); details: ME-180 (cervical carcinoma) AP-1-bla reporter, EGF-induced, beta-lactamase ratio, 5 h; at 7.69 µM (top of the series) unless noted
# How it was run: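 Beta-lactamase reporter under AP-1 response element, ME-180 background. Stimulus: EC50 EGF. Compound exposure 5 h, 37 °C. Detection: CCF4, 2.5 h RT, 460/530 nm. Values: AC50 from titration.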
# [14] = NFAT Signaling Pathway (AID 444; active means well fitted curve in either direction with a large enough effect, not every such curve was filed as active;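 further: carbachol stimulus at about its EC50 of 1 µM final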); details: Jurkat NFAT-bla M1, carbachol, beta-lactamase ratio, 5 h; at 7.69 µM (top of the series) unless noted
# How it was run: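 Read-out: CCF4 FRET ratio (460 nm/530 nm) after 1 h RT dye loading, used for %activity and AC50 from titration series. Cells: Jurkat NFAT-β-lactamase/M1 line, treated with compound plus 1 uM carbachol for 5 h, 37 °C.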
# [15] = Stat Signaling Pathway (AID 446; active means well fitted curve in either direction with a large enough effect, not every such curve was filed as active;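 further: ME-180 cervical cancer cells given 40 pM IL-6 alongside compound; SIE-controlled beta-lactamase reporter measured as 460/530 nm FRET emission ratio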)
# How it was run: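 Overnight-plated ME-180 cells bearing a STAT Inducible Element beta-lactamase reporter; 5 h co-exposure to compound and 40 pM IL-6; values normalized to 300 pM IL-6 and 125 nM JAK inhibitor controls.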
# [16] = biological target: Glucocorticoid receptor (Homo sapiens) (UniProt P04150); assay: GR-GFP Redistribution (AID 450;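 active means compounds whose dose series gives a full or clear partial fitted curve of increased nuclear translocation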; further: potency means the concentration at half of the fitted maximal effect); details: U2OS GR-GFP nuclear translocation, laser cytometry, 2 h
# [17] = biological target: DNA polymerase eta (Homo sapiens) (UniProt Q9Y253); assay: qHTS for Inhibitors of Polymerase Eta: Confirmatory Assay for Cherry-picked Compounds (AID 720502); details: Pol eta primer extension, TAMRA/BHQ fluorescence, 10 min; further: potency means the concentration at half of the fitted maximal effect
# How it was run: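 Quenched-fluorescence replication assay: 10 nM Pol eta, 50 nM substrate final, 15 min compound preincubation at room temperature, 10 min kinetic reaction read at 525/598 nm.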
# [18] = biological target: Lysosomal acid glucosylceramidase (Homo sapiens) (UniProt P04062); assay: Glucocerebrosidase-p2 (AID 348; in the data active means potency below about 10 µM; further: potency means the concentration at half of the fitted maximal effect); details: purified GBA, blue fluorogenic substrate, 40 min
# How it was run: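 Normal human glucocerebrosidase (0.2 nM) with blue fluorogenic substrate (80 uM final) in citrate/phosphate pH 5.9 with 10mM sodium taurocholate, 0.01% tween-20; 40 min RT, NaOH/glycine stop; fluorescence Ex 365/Em 440; AC50 from a titration from 0.6 nM upwards.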
# [19] = biological target: Cytochrome P450 1A2 (Homo sapiens) (UniProt P05177); assay: p450-cyp1a2 (AID 410; calls by dose curve; further: potency means the concentration at half of the fitted maximal effect)
# How it was run: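 20nM CYP1A2, 100uM Luciferin-ME (=Km), 100mM KPO4; cpd 10 min RT; +NADPH regen, 60 min RT; stop/detect 20 min; luminescence. Normalized to furafylline 57 uM = full inhibition.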
# [20] = biological target: Glucocorticoid receptor (Homo sapiens) (UniProt P04150); assay: GR-EFC Redistribution (AID 451; calls by dose curve; further: potency means the concentration at half of the fitted maximal effect); details: CHO-K1 GR-EFC translocation, beta-gal luminescence, 2 h
# How it was run: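 Translocation of GR-ED fusion to nuclear EA restores b-gal, read by luminescence after 1 h room-temperature detection. Engineered CHO-K1 biosensor cells, 1,000/well, exposed 2 h at 37 C to titrations up to 46 uM final.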
# [21] = biological target: Mitogen-activated protein kinase 10 (Mus musculus) (UniProt Q61831); assay: JNK3 AlphaScreen Assay (AID 530; active means well fitted curve in either direction with a large enough effect, not every such curve was filed as active;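 further: kinase came from lysate of stimulated human HepG2 cells; signal reports phosphorylation of biotinylated GST-cJun 1-79 at Ser73 with 10 µM ATP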)
# How it was run: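 Kinase buffer: 20 mM Tris-HCl pH 7.6, 10 mM MgCl2, 1 mM DTT, 0.1 mM Na3VO4, 0.01% Tween-20; ATP 10 uM. Substrate biotin-GST-cJun(1-79), enzyme from activated HepG2 lysates. Detection by Ser73 phospho-antibody AlphaScreen.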
# [22] = biological target: 3',5'-cyclic-AMP phosphodiesterase 4B (Homo sapiens) (UniProt Q07343); assay: qHTS Assay for Inhibitors of PDE-IV (AID 607; active means well fitted activation curve with a large enough effect in the main read-out, with a control signal flat, not every such curve was filed as active)
# How it was run: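 Live HEK293 cells with a modified cyclic nucleotide-gated (CNG) channel report intracellular cAMP via membrane-potential dye fluorescence (ex 535/em 590 nm). Endogenous PDE-IV was targeted. Compounds were tested at up to 22.9 uM final; RO 20-1724 100 uM served as control.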
# [23] = biological target: Cytochrome P450 2C9 (Homo sapiens) (UniProt P11712); assay: qHTS Assay for Inhibitors and Substrates of Cytochrome P450 2C9 (AID 883); further: potency means the concentration at half of the fitted maximal effect; nearly all actives have a fitted effect of over 60% in size
# How it was run: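 Luminescent read-out of deoxyluciferin hydroxylation, normalized to 57uM sulphaphenazole (AC100). Reaction: 10nM enzyme, 100uM Luciferin-H (equal to KM), 25mM KPO4, 10 min compound preincubation, then 60 min with NADPH regeneration, both at 37C.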
# [24] = biological target: Cytochrome P450 3A4 (Homo sapiens) (UniProt P08684); assay: qHTS Assay for Activators of Cytochrome P450 3A4 (AID 885); further: nearly all actives have a fitted effect of over 65% in size
# How it was run: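 Using 20nM recombinant human CYP3A4 in potassium phosphate (200mM), substrate Luciferin-PPXE at 25uM, luminescent luciferin detection followed a 60-min RT NADPH reaction; data scaled to 57 uM ketoconazole.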
# [25] = biological target: Cytochrome P450 2C19 (Homo sapiens) (UniProt P33261); assay: qHTS Assay for Inhibitors and Substrates of Cytochrome P450 2C19 (AID 899); further: potency means the concentration at half of the fitted maximal effect; nearly all actives have a fitted effect of over 60% in size
# How it was run: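 Luminescence readout of luciferin formed from 10uM Luciferin-H EGE (KM level) by 5 nM CYP2C19 in 50mM KPO4. 60 min NADPH-driven reaction at 37C after 10 min compound preincubation; data scaled to 57uM ketoconazole inhibition.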
# Sequence of Glucocorticoid receptor (Homo sapiens) (P04150 whole entry, looked up, the tested form may be a part): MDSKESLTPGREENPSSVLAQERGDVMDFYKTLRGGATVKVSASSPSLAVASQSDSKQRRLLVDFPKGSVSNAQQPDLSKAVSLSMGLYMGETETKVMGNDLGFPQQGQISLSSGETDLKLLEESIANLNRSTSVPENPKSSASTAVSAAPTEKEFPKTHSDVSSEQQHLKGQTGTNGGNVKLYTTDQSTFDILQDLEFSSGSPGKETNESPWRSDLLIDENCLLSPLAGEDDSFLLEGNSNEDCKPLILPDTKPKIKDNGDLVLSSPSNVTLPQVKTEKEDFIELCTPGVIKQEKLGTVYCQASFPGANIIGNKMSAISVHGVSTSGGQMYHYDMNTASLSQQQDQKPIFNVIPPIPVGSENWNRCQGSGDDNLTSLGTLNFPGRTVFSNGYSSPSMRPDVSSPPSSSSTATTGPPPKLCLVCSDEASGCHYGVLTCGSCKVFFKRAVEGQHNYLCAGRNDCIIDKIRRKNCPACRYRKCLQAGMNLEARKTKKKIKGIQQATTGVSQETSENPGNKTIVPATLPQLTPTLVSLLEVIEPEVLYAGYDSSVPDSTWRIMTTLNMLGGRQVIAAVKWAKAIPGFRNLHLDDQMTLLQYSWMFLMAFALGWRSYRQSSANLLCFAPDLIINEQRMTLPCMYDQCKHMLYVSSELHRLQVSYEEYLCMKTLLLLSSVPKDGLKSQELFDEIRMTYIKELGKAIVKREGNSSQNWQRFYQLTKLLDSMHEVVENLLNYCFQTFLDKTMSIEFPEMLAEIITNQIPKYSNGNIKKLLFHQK
# Sequence of Rap guanine nucleotide exchange factor 4 (Homo sapiens) (Q8WZA2 whole entry, looked up): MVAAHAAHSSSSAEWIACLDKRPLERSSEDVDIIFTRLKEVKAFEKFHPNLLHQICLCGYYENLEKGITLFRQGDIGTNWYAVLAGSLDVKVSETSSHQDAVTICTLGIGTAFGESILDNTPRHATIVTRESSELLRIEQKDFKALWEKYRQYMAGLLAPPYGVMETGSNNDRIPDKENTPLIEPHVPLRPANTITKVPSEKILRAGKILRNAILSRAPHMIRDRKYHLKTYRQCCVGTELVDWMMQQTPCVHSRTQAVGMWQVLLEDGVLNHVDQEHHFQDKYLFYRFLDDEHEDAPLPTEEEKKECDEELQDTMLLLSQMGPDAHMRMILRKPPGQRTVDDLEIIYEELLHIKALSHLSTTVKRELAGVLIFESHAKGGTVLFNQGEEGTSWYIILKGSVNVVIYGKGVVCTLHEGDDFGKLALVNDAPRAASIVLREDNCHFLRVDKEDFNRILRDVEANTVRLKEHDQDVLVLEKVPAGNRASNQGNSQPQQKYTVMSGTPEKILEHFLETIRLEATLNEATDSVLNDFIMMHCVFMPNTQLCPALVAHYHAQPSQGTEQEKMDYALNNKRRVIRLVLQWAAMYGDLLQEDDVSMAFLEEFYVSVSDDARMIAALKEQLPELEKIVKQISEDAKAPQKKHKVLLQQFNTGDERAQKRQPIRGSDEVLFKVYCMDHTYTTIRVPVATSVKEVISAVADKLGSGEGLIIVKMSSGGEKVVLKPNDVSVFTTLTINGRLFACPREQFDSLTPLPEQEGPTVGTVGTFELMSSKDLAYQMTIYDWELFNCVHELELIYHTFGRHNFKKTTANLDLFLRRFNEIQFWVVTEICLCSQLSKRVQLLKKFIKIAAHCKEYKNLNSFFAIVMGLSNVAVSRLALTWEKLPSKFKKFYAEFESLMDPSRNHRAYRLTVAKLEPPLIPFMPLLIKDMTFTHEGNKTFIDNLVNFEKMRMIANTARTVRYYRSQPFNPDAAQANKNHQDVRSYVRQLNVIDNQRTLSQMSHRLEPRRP
# Sequence of Rap guanine nucleotide exchange factor 3 (Homo sapiens) (O95398 whole entry, looked up): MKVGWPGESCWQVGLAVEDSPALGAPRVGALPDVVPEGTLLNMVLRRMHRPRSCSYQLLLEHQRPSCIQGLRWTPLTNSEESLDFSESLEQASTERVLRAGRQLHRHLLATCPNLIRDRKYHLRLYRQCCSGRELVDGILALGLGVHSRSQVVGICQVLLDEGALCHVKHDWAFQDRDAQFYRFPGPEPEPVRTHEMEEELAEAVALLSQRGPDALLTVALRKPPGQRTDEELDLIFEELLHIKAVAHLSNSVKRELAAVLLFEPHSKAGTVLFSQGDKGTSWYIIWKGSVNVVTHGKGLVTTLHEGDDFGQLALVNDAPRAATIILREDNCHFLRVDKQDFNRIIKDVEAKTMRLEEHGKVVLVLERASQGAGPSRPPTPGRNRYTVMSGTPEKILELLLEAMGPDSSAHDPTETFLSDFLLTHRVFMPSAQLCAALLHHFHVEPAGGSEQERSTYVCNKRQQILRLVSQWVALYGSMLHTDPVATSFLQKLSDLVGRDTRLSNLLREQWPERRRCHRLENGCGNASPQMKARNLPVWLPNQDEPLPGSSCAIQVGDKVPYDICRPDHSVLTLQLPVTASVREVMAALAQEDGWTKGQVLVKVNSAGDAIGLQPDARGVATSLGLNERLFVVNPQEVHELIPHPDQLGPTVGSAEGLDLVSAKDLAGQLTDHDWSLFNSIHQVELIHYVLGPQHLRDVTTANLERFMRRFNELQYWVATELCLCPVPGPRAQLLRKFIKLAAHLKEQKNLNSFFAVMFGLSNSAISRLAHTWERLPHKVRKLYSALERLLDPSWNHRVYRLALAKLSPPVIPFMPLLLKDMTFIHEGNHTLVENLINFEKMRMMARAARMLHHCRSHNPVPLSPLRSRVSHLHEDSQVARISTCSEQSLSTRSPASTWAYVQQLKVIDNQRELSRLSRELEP
# Sequence of DNA polymerase iota (Homo sapiens) (Q9UNA4 whole entry, looked up): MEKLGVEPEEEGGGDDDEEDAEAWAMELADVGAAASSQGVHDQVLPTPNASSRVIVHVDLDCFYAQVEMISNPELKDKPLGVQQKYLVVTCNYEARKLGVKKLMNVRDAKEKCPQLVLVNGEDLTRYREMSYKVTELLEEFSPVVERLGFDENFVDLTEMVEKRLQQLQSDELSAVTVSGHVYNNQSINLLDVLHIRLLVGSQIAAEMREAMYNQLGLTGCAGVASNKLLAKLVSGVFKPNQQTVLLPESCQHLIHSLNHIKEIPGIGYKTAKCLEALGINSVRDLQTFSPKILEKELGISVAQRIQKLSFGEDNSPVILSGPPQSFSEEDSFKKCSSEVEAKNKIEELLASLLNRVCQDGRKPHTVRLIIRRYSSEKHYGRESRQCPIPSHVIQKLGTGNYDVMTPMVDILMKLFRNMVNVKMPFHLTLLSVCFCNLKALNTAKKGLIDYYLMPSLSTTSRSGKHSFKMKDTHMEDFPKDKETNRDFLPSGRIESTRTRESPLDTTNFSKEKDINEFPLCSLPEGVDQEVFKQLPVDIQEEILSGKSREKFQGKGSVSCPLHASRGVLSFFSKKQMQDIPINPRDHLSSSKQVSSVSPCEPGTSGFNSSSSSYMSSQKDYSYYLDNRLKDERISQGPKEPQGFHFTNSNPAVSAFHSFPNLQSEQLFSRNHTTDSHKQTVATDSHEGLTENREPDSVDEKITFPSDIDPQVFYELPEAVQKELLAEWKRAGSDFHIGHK
# Sequence of Cytochrome P450 2C9 (Homo sapiens) (P11712 whole entry, looked up): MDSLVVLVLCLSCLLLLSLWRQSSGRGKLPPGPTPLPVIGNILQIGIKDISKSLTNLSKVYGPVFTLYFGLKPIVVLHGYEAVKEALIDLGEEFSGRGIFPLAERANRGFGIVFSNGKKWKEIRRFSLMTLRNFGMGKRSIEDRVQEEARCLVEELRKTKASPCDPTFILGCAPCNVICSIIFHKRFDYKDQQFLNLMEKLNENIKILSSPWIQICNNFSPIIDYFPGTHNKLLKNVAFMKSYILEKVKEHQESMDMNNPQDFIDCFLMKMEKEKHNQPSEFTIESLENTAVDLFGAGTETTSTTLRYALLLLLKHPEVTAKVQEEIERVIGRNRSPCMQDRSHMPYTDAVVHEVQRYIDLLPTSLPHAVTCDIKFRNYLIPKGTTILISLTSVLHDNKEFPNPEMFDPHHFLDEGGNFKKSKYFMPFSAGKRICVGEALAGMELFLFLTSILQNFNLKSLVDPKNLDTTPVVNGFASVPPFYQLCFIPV
# Sequence of Cytochrome P450 1A2 (Homo sapiens) (P05177 whole entry, looked up): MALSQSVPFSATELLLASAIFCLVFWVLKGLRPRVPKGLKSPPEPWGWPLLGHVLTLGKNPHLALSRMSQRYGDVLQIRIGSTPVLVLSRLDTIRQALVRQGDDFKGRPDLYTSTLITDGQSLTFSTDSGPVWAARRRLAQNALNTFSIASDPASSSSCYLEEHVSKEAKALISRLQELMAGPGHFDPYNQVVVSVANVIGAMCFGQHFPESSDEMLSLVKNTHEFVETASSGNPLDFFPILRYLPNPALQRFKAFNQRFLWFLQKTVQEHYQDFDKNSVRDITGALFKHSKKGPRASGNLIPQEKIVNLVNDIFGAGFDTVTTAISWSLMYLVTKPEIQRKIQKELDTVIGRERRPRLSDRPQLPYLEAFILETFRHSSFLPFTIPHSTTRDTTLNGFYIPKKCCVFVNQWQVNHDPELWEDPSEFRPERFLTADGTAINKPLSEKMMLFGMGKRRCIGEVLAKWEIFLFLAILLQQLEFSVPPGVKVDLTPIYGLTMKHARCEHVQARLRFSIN
# Sequence of Lysosomal acid glucosylceramidase (Homo sapiens) (P04062 whole entry, looked up): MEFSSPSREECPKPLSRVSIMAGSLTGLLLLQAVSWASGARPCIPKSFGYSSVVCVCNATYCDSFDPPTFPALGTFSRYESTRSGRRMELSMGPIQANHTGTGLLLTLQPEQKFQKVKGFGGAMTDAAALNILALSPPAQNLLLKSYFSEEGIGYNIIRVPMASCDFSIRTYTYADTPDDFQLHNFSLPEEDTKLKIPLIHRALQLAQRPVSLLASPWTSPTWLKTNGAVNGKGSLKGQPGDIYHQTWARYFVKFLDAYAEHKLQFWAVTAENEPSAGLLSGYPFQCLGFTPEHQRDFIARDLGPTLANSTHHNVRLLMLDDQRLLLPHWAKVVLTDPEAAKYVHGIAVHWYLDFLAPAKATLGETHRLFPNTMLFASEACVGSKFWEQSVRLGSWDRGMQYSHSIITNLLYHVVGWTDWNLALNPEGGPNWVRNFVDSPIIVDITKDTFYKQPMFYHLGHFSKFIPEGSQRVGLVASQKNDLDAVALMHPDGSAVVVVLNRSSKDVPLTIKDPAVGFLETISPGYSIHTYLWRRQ
smiles,measurement,setting,value
COc1ccc2c(c1)O[C@H](c1ccc3c(c1)OCO3)[C@@H](O)C2=O,outcome,[1],inactive
same,outcome,[2],inactive
same,outcome,[3],inactive
same,outcome,[4],inactive
same,Potency,[5],inactive
same,Potency,[6],inactive
same,activation,[7],"6.45% [at 17.1 µM, percent relative to cAMP agonist control]"
same,Potency,[8],inactive
same,"activity change, negative = inhibition",[9],-0.524% [at 30.8 µM]
same,activation,[10],17% [at 30.8 µM]
Cc1cc(NS(=O)(=O)c2ccc(NC(=O)COc3c(C)cc(Br)cc3C)cc2)no1,Potency,[11],inactive
same,Potency,[5],inactive
same,Potency,[6],inactive
same,Potency,[7],inactive
same,Potency,[8],inactive
same,Potency,[9],inactive
same,Potency,[10],inactive
COc1ccc(S(=O)(=O)/N=C2\C=C(NS(=O)(=O)c3ccccc3)C(=O)c3ccccc32)cc1,Potency,[12],67 µM (active)
same,Potency,[5],8.49 µM (active)
same,Potency,[6],50.1 µM (active)
same,Potency,[7],100 µM (active)
same,Potency,[8],10.7 µM (active)
same,Potency,[9],inactive
same,Potency,[10],inactive
CC1=C(C#N)C(=O)OC(C)(C)C1,"activity change, negative = inhibition",[13],8.14% [at 17.2 µM]
same,"activity change, negative = inhibition",[14],-4.86% [at 17.2 µM]
same,outcome,[15],inactive
same,Potency,[16],> 20.6 µM
same,Potency,[5],inactive
same,Potency,[6],inactive
same,Potency,[7],inactive
same,Potency,[8],0.601 µM (active)
same,Potency,[9],inactive
NC1=CC(=O)C(=O)c2cccnc21,Potency,[12],42.3 µM (active)
same,Potency,[17],26.9 µM (active)
same,Potency,[5],10 µM (active)
same,Potency,[6],inactive
same,activation,[7],"3.71% [at 17.1 µM, percent relative to cAMP agonist control]"
same,Potency,[8],inactive
same,"activity change, negative = inhibition",[9],-7.69% [at 30.8 µM]
same,activation,[10],11.2% [at 30.8 µM]
O=C(O)CC1Sc2nc3ccccc3n2C1=O (stereo not drawn),"activity change, negative = inhibition",[13],12.1% [at 17.2 µM]
same,"activity change, negative = inhibition",[14],6.71% [at 17.2 µM]
same,outcome,[15],inactive
same,Potency,[16],> 20.6 µM
same,Potency,[5],inactive
same,Potency,[6],inactive
same,activation,[7],"10.5% [at 17.1 µM, percent relative to cAMP agonist control]"
same,Potency,[8],inactive
same,"activity change, negative = inhibition",[9],-7.87% [at 30.8 µM]
same,activation,[10],12.5% [at 30.8 µM]
c1ccc(NN(Cc2cnccn2)c2ccccc2)cc1,Potency,[18],> 11.4 µM
same,"activity change, negative = inhibition",[13],-14%
same,Potency,[19],2 µM (active)
same,outcome,[15],inactive
same,Potency,[16],> 46 µM
same,Potency,[20],> 9.22 µM
same,"activity change, negative = inhibition",[21],3.55% [at 11.4 µM]
same,Potency,[22],inactive
same,Potency,[23],3.16 µM (active)
same,"activity change, positive = activation",[24],-52.2% [at 11.4 µM]
same,Potency,[25],2 µM (active)
same,Potency,[5],inactive
same,Potency,[6],inactive
same,Potency,[7],inactive
same,Potency,[8],inactive
same,Potency,[9],inactive
same,Potency,[10],inactive
